# An excerpt weighted towards active compounds, which were near 7.4% of everything screened.
# SNCA expr inh: reduces expression of the alpha-synuclein gene | hit rate 0.17% among 140,000 | HEK-293 SNCA-luciferase knock-in, luminescence, 24 h | AID 1671194 | Potency, µM (doses to about 57.2 µM), without a hit: at the highest dose activity change, negative = inhibition, most hits filed as inhibitors;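 note: plate controls were DMSO cells for no effect and cell-free wells for full effect; nearly all actives have a fitted effect of over 45% in size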
# SNCA viab count: cell viability loss counter-screen; Potency, µM (series often up to 57.1 µM), for inactives: top-dose activity change, negative = cytotoxicity, most hits filed as cytotoxic; hit rate 0.12% among 150,000; HEK-293-SNCA-luc viability, GF-AFC fluorescence, 24 h; AID 1671193;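 note: 0% = DMSO-treated cells and -100% = medium-only wells without cells; nearly all actives have a fitted effect of over 30% in size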
#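 HEK-293-SNCA-luc cells (1500/well) plated 24 h, then exposed 24 h to a dilution series; GF-AFC added 30 min at 37C, fluorescence 405/540 nm; normalised to medium-only and DMSO wells, Hill fit.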
# NIH3T3 tox: kills NIH 3T3 cells; NIH 3T3 viability, CellTiter-Glo ATP luminescence, 48-72 h; Potency, µM (titrated, usually from 96.7 µM), for inactives: top-dose activity change, negative = cytotoxicity, actives largely listed as inhibitors; hit rate 4.3% among 94,000; AID 1345082; note: nearly all actives have a fitted effect of over 55% in size
#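 Cells were seeded at 400 per well, treated with pin-transferred compound, and kept 48 or 72 hr at 37 °C before CellTiter-Glo addition and luminescence imaging of cellular ATP.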
# HEK293 tox: kills HEK 293 cells; HEK 293 viability, ATP luminescence (CellTiter-Glo), 48-72 h; Potency, µM (top dose mostly 115 µM), for the others: top-dose activity change, negative = cytotoxicity, hits mostly inhibitors; hit rate 6.6% among 94,000; AID 1345083; note: nearly all actives have a fitted effect of over 60% in size
#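 HEK 293 seeded at 250 cells/well receive compound via pintool. After 48 or 72 hr at 37 degree Celsius, 5% CO2 and 95% humidity, CellTiter-Glo is dispensed and luminescence read following 10 min at room temperature.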
# NPR1 antag: blocks ANP-stimulated signaling of human Npr1 receptor; P16066; HEK293 hNpr1 GloSensor cGMP, ANP-stimulated luminescence; Potency, µM (top dose mostly 46.3 µM), for the others: top-dose activity change, negative = inhibition, actives largely listed as inhibitors; hit rate 1.6% among 76,000; AID 1347048; calls by dose curve; note: nearly all actives have a fitted effect of over 60% in size
#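 Compound pre-incubated 30 min at room temperature on GloSensor-loaded HEK293 cells stably carrying hNpr1 and the pGS-40F cGMP biosensor. Stimulation uses hNppA at 0.1 nM final; luminescence is taken at baseline and 20 min post-agonist.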
# FLuc inh: Photinus pyralis luciferase inhibition; Potency, µM (titrated, usually from 115 µM), usual class: inhibitors; purified P. pyralis luciferase, luminescence, biochemical; hit rate 2.5% among 76,000; P08659; note: nearly all actives have a fitted effect of over 65% in size
# Target sequence (P08659 whole entry, looked up): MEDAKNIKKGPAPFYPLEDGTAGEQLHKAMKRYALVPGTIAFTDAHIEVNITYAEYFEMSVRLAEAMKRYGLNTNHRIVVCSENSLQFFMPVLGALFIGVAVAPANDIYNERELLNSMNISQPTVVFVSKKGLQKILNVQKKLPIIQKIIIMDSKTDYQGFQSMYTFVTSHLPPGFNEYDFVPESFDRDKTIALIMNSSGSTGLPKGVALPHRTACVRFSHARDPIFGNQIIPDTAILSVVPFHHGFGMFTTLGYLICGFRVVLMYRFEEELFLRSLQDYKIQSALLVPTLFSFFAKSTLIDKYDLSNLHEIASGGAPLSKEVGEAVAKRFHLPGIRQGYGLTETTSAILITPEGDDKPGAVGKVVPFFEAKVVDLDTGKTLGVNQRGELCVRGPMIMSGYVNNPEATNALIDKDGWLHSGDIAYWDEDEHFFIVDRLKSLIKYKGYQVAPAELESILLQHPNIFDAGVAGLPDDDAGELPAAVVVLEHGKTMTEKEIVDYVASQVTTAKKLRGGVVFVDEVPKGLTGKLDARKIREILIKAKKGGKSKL
#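 FLuc 10nM, D-luciferin 10uM, ATP 10uM, Mg acetate 10mM, Tris acetate pH 7.5, Tween/BSA; cpd qHTS; enzyme added last; CCD luminescence.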
# * marks the source's active call; other numbers are inactive results; i = inactive; ? = inconclusive; nt = no result shown; [ ] = remark or other dose. Unless noted, calls come from the whole dose curve; as a rule, active = well fitted curve in the direction sought with a large enough effect; inconclusive = small, poorly fitted or top-dose-only effect, or another doubt; inactive = no such curve, though single readings can be large; an effect the other way counts as inactive or inconclusive. Unless noted, % is set by controls: 0 for no effect and ±100 for the full control effect; potency is the fitted concentration of half-maximal effect.
SMILES,SNCA expr inh,SNCA viab count,NIH3T3 tox,HEK293 tox,NPR1 antag,FLuc inh
Cc1ccc(CNC(=O)C2(c3ccc(NC(=O)C4CC4)cc3)CCCCC2)o1,-21%,6%,?,45µM*,-10%,i
COc1ccc(CC2CCN(C(=O)c3c(C)noc3-c3ccc4c(c3)OCO4)CC2)cc1,-16%,14%,25µM*,35µM*,?,i
COc1ccc(-c2ccnc(N[C@H]3CO[C@H]4[C@@H]3OC[C@@H]4NS(=O)(=O)c3ccc4ccccc4c3)n2)cc1,-21%,-8%,?,22µM*,?,i
O=C(c1nc2cccnc2n(C2CC2)c1=O)N1CCN(C(=O)C2CCCC2)CC1,40%,0%,-21%,1%,nt,nt
O=C1CC2(CCN(Cc3ccc(C(F)(F)F)cc3)CC2)Oc2ccccc2N1c1ccccc1,?,-27%,25µM*,20µM*,-29%,i
Cc1noc(C)c1CCC(=O)NC1CCCc2c1[nH]c1ccccc21 (stereo unspecified),-2%,-5%,?,?,-9%,i
CCc1nn(-c2ccc(OC)cc2)c(Oc2ccccc2F)c1CCC(=O)NC(C)C,-18%,-18%,?,?,2%,i
CCc1ccc(N2CC(c3noc(C4(c5ccc(OC)cc5)CC4)n3)CC2=O)cc1 (stereo unspecified),-15%,5%,?,45µM*,?,i
O=[S+]([O-])(c1cccs1)N1CCN(c2ccc3nnc(-c4ccccc4)n3n2)CC1,nt,nt,-12%,2%,nt,nt
O=C(NCc1cccc(Cl)c1)c1ccc2nc(-c3ccncc3)oc2c1,?,9%[87.6 µM],?,?,nt,nt
CN(c1ccccc1)c1cc(=O)c2ccnc(NCC3CCOCC3)c2o1,-7%[87.6 µM],-9%[87.6 µM],8.9µM*,?,5%[70.6 µM],i
Cc1ccc(-c2cn3cc(C(=O)NCc4ccccc4)nc3s2)cc1,-12%,10%,-29%,?,nt,nt
COc1ccc(Nc2ccnc(N3CCN(C(=O)c4ccc(Cl)cc4)CC3)n2)cc1,-28%,-22%,4%,18µM*,nt,nt
O=C([C@@H]1CCCN1c1nccc(Nc2ccccc2Cl)n1)N1CCOCC1,10%,?,?,?,nt,nt
CCOc1cc(=O)n2c(c1C(=O)Nc1ccc3c(c1)OCCO3)CCCCC2,-3%,-6%,-3%,-24%,-19%,40µM*
COc1cc(O)ccc1-c1nc2ccc(Br)cn2c1Nc1ccccc1C,?,14µM*,nt,nt,nt,nt
CC(C)COC(=O)N1C[C@H](C(N)=O)[C@H]2c3ccccc3N(C)C(=O)[C@]21C,nt,nt,?,-20%,nt,nt
CCN(CC)C(=O)C[C@@H]1CCNC[C@@H]1Cc1cc(-c2ccc(C(C)(C)C)cc2)on1,-6%[87.6 µM],?,40µM*,40µM*,7%[70.6 µM],i
O=C(NCc1ccc(F)cc1)c1ccc2nc(-c3ccnc(Cl)c3)oc2c1,-16%[87.6 µM],8%[87.6 µM],-13%[138 µM],-22%[172 µM],nt,nt
CN(c1ccccc1)c1cc(=O)c2ccnc(N3CCOCC3)c2o1,20%[87.6 µM],-6%[87.6 µM],28µM*,?,2%[70.6 µM],i
CN(Cc1ccc(C2CCCCO2)s1)CC1CCN(CCc2ccc(F)cc2)CC1 (stereo unspecified),7%,-16%,?,45µM*,-6%,i
O=C1Nc2ccccc2CN(C/C=C/c2ccccc2)C12CCNC2 (stereo unspecified),8%,-7%,25µM*,?,nt,nt
CC1=C(CO)C(=O)O[C@@H]([C@@H](C)[C@H]2CC[C@H]3[C@@H]4C[C@H]5O[C@]56[C@@H](O)C=CC(=O)[C@]6(C)[C@H]4CC[C@]23C)C1,nt,10µM*,nt,nt,nt,nt
O=C(NC1CCCC1)N1CCC2(C1)C(=O)N(CCc1ccccc1)c1ccccc12 (stereo unspecified),?,6%,?,?,-5%,i
Cc1ccc([S+](=O)([O-])N2CCN(C(=O)c3nc4cccnc4n(C4CC4)c3=O)CC2)cc1,0%,-3%,-20%,-5%,nt,nt
SMILES,SNCA expr inh,SNCA viab count,NIH3T3 tox,HEK293 tox,NPR1 antag,FLuc inh
O=C(NCCc1ccccc1)C1CCCN(Cc2cccc(-c3cccs3)c2)C1 (stereo unspecified),-14%,-22%,?,?,nt,nt
O=C(NCCN1CCOCC1)c1cn2cc(-c3ccc(C(F)(F)F)cc3)sc2n1,53%,6%,-32%,-3%,nt,nt
COCCOC(=O)C1=C(C)N=C2SC=C(CC(=O)N3CCCCC3C)N2C1c1ccccc1 (stereo unspecified),21%,8%,-16%,35µM*,-9%,i
COc1ccc(-c2nnc(C[C@@H]3C[C@@H](C(C)C)[C@H](CNCc4ccco4)C=C3C)o2)cc1,-9%,?,?,45µM*,?,i
COc1ccc(NC(=O)Cn2c(N3CCCCC3)nc(C)c(C)c2=O)cc1Cl,-23%,?,?,25µM*,-11%,i
O=C1N(c2ccccc2)c2ccccc2C12CCN(Cc1ccccc1)C2 (stereo unspecified),?,-2%,?,?,nt,nt
O=C(NC1CCN(c2cc(-c3ccccc3)[nH]n2)CC1)c1ccccc1,39%,8%,?,?,-25%,i
Cc1cc(C2CC(C(=O)NCc3ccc4c(c3)OCO4)CN(C(=O)c3ccccc3)C2)ccc1F (stereo unspecified),-10%,-4%,?,?,-17%,i
N#Cc1cccc(CN2C[C@H](O)C[C@H]2c2nc(-c3ccc4c(c3)OCO4)no2)c1,28%[87.6 µM],-23%[87.6 µM],?,100µM*,-6%[70.6 µM],?
COc1ccc(CC(=O)N2CCC(C(=O)N3CCC(c4nc5ccncc5[nH]4)C3)CC2)cc1 (stereo unspecified),17%,13%,-19%,5%,nt,nt
O=C(Nc1cccc(C(F)(F)F)c1)N[C@H]1CO[C@H]2[C@@H]1OC[C@@H]2Nc1nccc(-c2ccc(-c3ccccc3)cc2)n1,?,?,32µM*,35µM*,1%,i
CCc1nn(-c2ccc(OC)cc2)c(Oc2ccccc2F)c1CCC(=O)N1CCSCC1,15%,-10%,45µM*,32µM*,-10%,i
COCCCn1c(C)cc(C(=O)NCCc2noc(-c3ccccc3)n2)c1C,-1%,-5%[12.5 µM],?,40µM*,-3%,i
COCCN1C(=O)c2cccn2CC1CNC(=O)c1ccc(-n2c(C)ccc2C)cc1 (stereo unspecified),-10%,-10%,?,25µM*,nt,nt
Cc1ncc2n1C(=O)N(C1CCN(Cc3ccc(F)cc3)CC1)C2,?,?,-25%[138 µM],?,23%[70.6 µM],i
CS(=O)(=O)c1ccc(CN2CCN3C(=O)N(c4ccccc4)C[C@H]3C2)cc1,-20%[87.6 µM],-1%[87.6 µM],?,?,-1%[70.6 µM],i
CCc1ccc(C(=O)N2CCC(Oc3nccnc3N(C)C)C2)cc1 (stereo unspecified),120%,-18%,-4%,?,-18%,?

# Compound activity as filed in PubChem.
